93 compounds from PubChem BioAssay AID651702 (NMMLSC, 2012) can be followed below.

In all, about 360,000 compounds went through this assay and about 2,400 (0.67%) were called active.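 Rule for the calls: active = inhibition above about 55% (limit read from the data); inconclusive = no clear call, values can overlap the other calls; inactive = the rest.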 Many of the other results were omitted from the sample, so actives are more common in it than they were.

Usually inhibition stands for the drop in the measured response relative to a control, in per cent.

The test in a line: LAMP-1 surface exposure blockers, TALL-104 cells – cell-based, flow cytometry, MLPCN library, primary screen (AID 651702). Conditions: TALL-104 LAMP-1 surface exposure, at 10 µM, active compounds read high, cells stimulated with thapsigargin and PMA.
Turning to `COc1ccccc1CNC(=O)c1cc(-c2cc(Cl)ccc2C)n[nH]1`, the inhibition is 2.8% (inactive). For `CCOC(=O)C1CCN(C(=O)CN2C(=O)c3cccnc3Oc3ccc(C)cc32)CC1`, the inhibition is -4.5% (inactive). In the case of `O=C(CCn1nnc2ccccc21)OCC(=O)c1ccc([N+](=O)[O-])cc1`, the inhibition is -4.6% (inactive). As for `CCCCC[C@H](C)N1C[C@@H](COCc2ccccc2)Oc2cc(N3CC[C@@H](N(C)C)C3)ccc2S1(=O)=O`, the figure is 56.2% (active); as for `C(=C\c1ccccc1)/CSc1nnc(-c2cccnc2)n1Cc1ccco1`, -1% (inactive). As to `Cc1cccc(C)c1NC(=O)C(Cl)C(=O)c1ccccc1` (stereo not drawn), the inhibition is 72.7% (active).

For the compound `COc1ccc2[nH]c(=O)c(C3c4cc(OC)c(OC)cc4CCN3C(=O)c3ccco3)cc2c1` (stereo not drawn), the inhibition was -2.2% (inactive). As for `CCOC(=O)CSc1nc2c(sc(=S)n2CCc2ccccc2)c(=O)n1Cc1ccco1`, the figure is 55.7% (active); as for `OC(COc1ccc(CN2CCSCC2)cc1)CN1CCCCC1` (stereo not drawn), 19.9% (inactive); as for `CCCCc1ccc(NC(=S)NCCCN2CCOCC2)cc1`, 67% (active). For `COc1ccccc1CNc1nc(Nc2ccccc2Cl)c2sccc2n1`, the inhibition is 2% (inactive).

As for `Cc1ccc2oc(C(=O)N3CCN(C)C[C@@H]3C(C)C)c(C)c2c1`, the inhibition is 1.3% (inactive).

On to `COC(=O)COc1ccc(C2NC(=O)NC(C)=C2C(=O)NCc2ccccc2)cc1OC` (stereo not drawn), for which the inhibition is -3.7% (inactive).

On to `Cc1ccc2nc(COc3ccc(N(C)S(=O)(=O)c4ccccc4)cc3)cc(=O)n2c1`, for which the inhibition was 2% (inactive). In the case of `O=C(Nc1ccc(Cl)cn1)c1ccccc1-c1ccccc1`, the inhibition is -5.1% (inactive). As for `NNC(=O)C1CC(O)CN1S(=O)(=O)c1ccc(Cl)cc1` (stereo not drawn), the figure is -0.1% (inactive); as for `CCOc1ccc(N2C(=O)CN(c3cccc4ccccc34)C2=S)cc1`, -2.1% (inactive); as for `COc1ccc(C)cc1NC(=O)C(OC(=O)c1cccc(S(=O)(=O)N(C)c2ccccc2)c1)c1ccccc1` (stereo not drawn), 0.3% (inactive). Take `COc1ccc(CCNC(=O)NS(=O)(=O)c2ccc(C)cc2)cc1OC`: the inhibition was -3.4% (inactive). Consider `O=C(NCC1CCCO1)C(C(=O)c1ccccc1)n1cc(Cl)ccc1=O` (stereo not drawn), for which the inhibition is 1.4% (inactive).

For `Nc1nc(SCc2ccc([N+](=O)[O-])cc2)c2ncn(C3OC(CO)C(O)C3O)c2n1` (stereo not drawn), the inhibition is -2.7% (inactive). With `CCOC(=O)C1=C(CN2CCc3ccccc32)NC(=O)NC1c1ccc(Cl)cc1` (stereo not drawn), the inhibition was -0.5% (inactive). With `Cc1cccc(N(C)C(=O)c2cc(S(=O)(=O)N3CCCCC3)c[nH]2)c1`, the inhibition was -3.8% (inactive). To `COc1cccc(CNc2nc(NCc3cccs3)nc3ccsc23)c1` belongs 21% (inactive); to `O=c1[nH]c(=S)[nH]c(O)c1/C=C1\C=Nc2ccccc21`, -1.2% (inactive); to `COc1ccc(S(=O)(=O)N2CCN(CC(=O)N3CCNC3=O)CC2)cc1OC`, -0.1% (inactive). For the compound `COc1cc(NC(=O)C2CC(c3ccccc3O)=NO2)c(OC)cc1Cl` (stereo not drawn), the inhibition was -9.5% (inactive). For the compound `COc1ccc(CC(=O)N[C@@H]2c3cc(OC)c(OC)cc3C[C@H]2OCc2ccccc2)cc1`, the inhibition is -2.2% (inactive). As for `COc1ccc(S(=O)(=O)N2CCN(CC(=O)N3c4ccccc4CC3C)CC2)cc1OC` (stereo not drawn), the inhibition was 6.4% (inactive). Regarding `C=CCn1c(SCC(=O)/C(C#N)=C(\C)N)nc2sc(C)c(C)c2c1=O`, the inhibition was -1.8% (inactive).

Turning to `COc1cccc(OC)c1C(=O)N1CCN(Cc2ccccc2F)CC1`, the inhibition was 0.4% (inactive).

`COC(=O)[C@H](Cc1ccccc1)NC(=O)[C@@H]1C[C@H]1[C@@H](NC(=O)OCc1ccccc1)c1ccccc1`: the inhibition was 106% (active). As to `O=C(Nc1ccc(C(=O)O)cc1)/C(=C\c1ccccc1)NC(=O)c1ccc(Br)cc1`, the inhibition was 9.3% (inactive). `COc1ccc(CN2CCN(Cc3cn(C)nc3-c3ccccc3)CC2CCO)c(C)c1C` (stereo not drawn): the inhibition is 4.6% (inactive). Regarding `CC[C@@H]1CCCCc2ccccc2[C@@H](C(=O)C[C@H](O)CC(C)=O)OC1=O`, the inhibition was -4.4% (inactive).

For `CC1CCN(c2ccc([N+](=O)[O-])cc2C(N)=O)CC1`, the inhibition was 60.4% (active).

`CCO/C=C1\C(=O)N(c2ccc(OCC)cc2)C(=O)c2ccccc21`: the inhibition is -2.4% (inactive). Take `Cc1cnc(C(=O)OCC(=O)N2CCc3ccccc32)cn1`: the inhibition is 0.3% (inactive). `COc1cccc(Nc2ncccc2C(=O)O)c1`: the inhibition was -1.7% (inactive). As to `CC1(C2CC2)NC(=O)N(CC(=O)N2CCN(c3ccccc3F)CC2)C1=O` (stereo not drawn), the inhibition is 2% (inactive). For the compound `CCN(CC(=O)Nc1ccccc1C(=O)NC1CC1)Cc1cccs1`, the inhibition is -0.1% (inactive). Regarding `CCCCN(CCCC)CC(O)Cn1c2ccccc2c(=O)c2ccccc21` (stereo not drawn), the inhibition was 11.9% (inactive). In the case of `O=C(Cc1ccc(NC(=O)C2CCCN(C(=O)CCc3ccccc3)C2)cc1)Nc1ccc(C(=O)N2CCOCC2)cc1` (stereo not drawn), the inhibition is -2% (inactive). Take `COc1cccc(NC(=O)C2CCCN2C(=O)OCc2ccccc2)c1` (stereo not drawn): the inhibition is -0.8% (inactive). As for `O=S(=O)(NCC1CC1)c1ccc(F)c(Cl)c1`, the inhibition was -8.8% (inactive). For `COc1ccc([C@H]2CC(=O)C=C(c3ccc(OC(F)(F)F)cc3)C2)cc1OC`, the inhibition is -1.8% (inactive).

Consider `COc1ccc2sc(-c3ccc(N(C)C)cc3)c(-c3ccc4cc[nH]c4c3)c2c1`, for which the inhibition was 72% (active). `Cc1coc2c(O)cc3c(c12)OC1(N2CCCCC2)C(=O)NCCCC31` (stereo not drawn): the inhibition is 68.1% (active). `CCc1ccc(C2N3CC4([N+](=O)[O-])CN2CC([N+](=O)[O-])(C3)C4(C)C)cc1` (stereo not drawn): the inhibition was -2% (inactive). Consider `Cn1c(C(=O)N2CCCC(C(=O)NCc3ccccc3)C2)cc2sccc21` (stereo not drawn), for which the inhibition is -4.6% (inactive). To `Cc1cccc(C)c1NC(=O)COC(=O)c1ccccc1O` belongs -9.6% (inactive). To `CN(C(=O)c1cccc(NC(=O)Cc2ccc(NC(=O)C3CCCN(C(=O)C4CCCC4)C3)cc2)c1)C1CCC1` (stereo not drawn) belongs -0.4% (inactive). For `O=C(CC(n1cncn1)C(Cl)(Cl)Cl)c1ccc([N+](=O)[O-])cc1` (stereo not drawn), the inhibition is 67.9% (active). `COc1ccc(-c2oc3ncnc(NCCCO)c3c2-c2ccc(OC)cc2)cc1`: the inhibition is 70.3% (active). In the case of `COc1cccc(CNc2ncc(-c3ccccc3)n2C)c1`, the inhibition is 1% (inactive).

Take `Cc1cccc(N2CCN(C(=O)c3cccc(N4C(=O)C5C6C=CC(C6)C5C4=O)c3)CC2)c1C` (stereo not drawn): the inhibition was -1.1% (inactive). Regarding `Cc1ccc(C(C)C)c(OCc2nnc(SCC(=O)Nc3nccs3)n2C)c1`, the inhibition is 1.2% (inactive).

Turning to `COc1ccc(Cl)cc1C(=O)OCC(=O)NCc1cccs1`, the inhibition was 20.4% (inactive). Regarding `Cc1cccc(N(CC(=O)Nc2ccc(-c3nc4ccc(C)cc4s3)cc2)S(C)(=O)=O)c1`, the inhibition was 68% (active). As to `Oc1ccc2ccccc2c1N=Nc1nccs1`, the inhibition was 61.9% (active). Turning to `COc1ccc(C23NCCN2C(=O)c2ccccc23)cc1` (stereo not drawn), the inhibition was 8.9% (inactive). Regarding `COc1cc(OC)c(C(=O)OC(C)C(=O)Nc2cc(C(F)(F)F)ccc2Cl)cc1OC` (stereo not drawn), the inhibition is 0.8% (inactive).

With `CC(C)(C)NC(=O)CN(Cc1cccs1)C(=O)CNS(=O)(=O)c1ccccc1`, the inhibition was -2.2% (inactive). As for `O=C(Nc1ccccc1)c1ccccc1Br`, the figure is -1.5% (inactive); as for `Cc1cccc(N2CCC(NCc3c(C(=O)N4CCCCC4)nc4c(C)cccn34)CC2)c1`, 60.5% (active); as for `O=C(CCc1nnc2ccc(NCc3ccccc3Cl)nn12)NCC1CCN(C2CCCC2)C1` (stereo not drawn), -2.5% (inactive). Take `Cc1ccc(NC(=O)c2cc(-c3ccc(C)o3)nc3ccccc23)nc1`: the inhibition is 71.4% (active).

With `CCOC(=O)[C@H]1[C@H]2COc3cc(OC)ccc3[C@@H]2N2C(=O)N(c3ccc(Br)cc3)C(=O)[C@@]12C`, the inhibition is -15.5% (inactive).

Turning to `CCn1nc(C(=O)NNS(=O)(=O)c2cc(/C=C/C(=O)O)cc(OC)c2OC)c2ccccc2c1=O`, the inhibition is 1.1% (inactive). To `CCOC(=O)CSc1nc2c(c(=O)n(Cc3ccccc3Cl)c(=O)n2C)n1C` belongs -0.4% (inactive); to `CC(=O)c1c(C)[nH]c(C(=O)OCC(=O)Nc2c(C)cccc2C)c1C`, 2.6% (inactive). `CCOC(=O)C1(CCOc2ccccc2)CCN(C(=O)c2cncs2)CC1`: the inhibition is -0.8% (inactive). To `Cc1ccc2[nH]cc(CCNC(=O)C3CCCCC3)c2c1` belongs -2.8% (inactive); to `COc1ccc(C2=NS(=O)(=O)N(C)C(C(=O)N(C)Cc3ccccc3)=C2)cc1`, -1.2% (inactive).

As to `O=C(CSc1ccccc1)Nc1cc(Cl)ccc1Oc1ccccc1`, the inhibition was -1.8% (inactive).

For `COc1ccc2c(c1)C(=C(C#N)C#N)C(=O)N2CCc1ccccc1`, the inhibition was 97.9% (active). Regarding `Cn1c(SCc2nc3ccccc3s2)nnc1-c1ccc2c(c1)OCO2`, the inhibition is -6.5% (inactive). For the compound `CCCCCC(O)(CCN1CCCCC1)c1ccccc1` (stereo not drawn), the inhibition is 1.7% (inactive). To `COc1ccc(-c2cc(=O)oc3cc(OC(C)C(=O)NCC4CCC(C(=O)O)CC4)ccc23)cc1` (stereo not drawn) belongs 19.5% (inactive). As to `OCCC1CN(Cc2cccn2-c2nccs2)CCN1CCc1ccccc1` (stereo not drawn), the inhibition was 1.1% (inactive). As to `CCN1C(=O)[C@H]2[C@@H](c3ccc(SC4CCCCC4)c(OC)c3)N[C@@](Cc3ccccc3)(C(=O)OC)[C@H]2C1=O`, the inhibition is -2.9% (inactive).

Regarding `CC(C)C(=O)NCc1cc(-c2ccc(Cl)cc2)no1`, the inhibition was 0.2% (inactive).

With `CC(C)Cc1nnc(NC(=O)CN2C(=O)NC3(CCCCC3)C2=O)s1`, the inhibition is -0.9% (inactive). As for `CCOc1ccc(/C=C/C(=O)OCC(=O)c2ccccc2OC)cc1OC`, the figure is -4.4% (inactive); as for `CCOC(=O)C1(C)CCCN(C(=O)c2ccc(F)c(Cl)c2)C1` (stereo not drawn), 71.1% (active). Take `COc1ccc(C2CC(c3cccs3)=NN2C(=O)CSc2nnc(N)s2)cc1OC` (stereo not drawn): the inhibition is -3.2% (inactive). For `Cc1cnc(C(=O)OCc2c(C)cc(C(C)(C)C)cc2C)cn1`, the inhibition is 63.8% (active).

As to `CC(C)Cn1c(N)c(C(=O)NCc2cccs2)c2nc3ccccc3nc21`, the inhibition is 59.6% (active).

As for `Cc1cc(NC(=O)CS(=O)(=O)c2cn(C)c3ccccc23)no1`, the inhibition was -1.6% (inactive).

Consider `COc1cc2c(cc1OC)C(c1ccccc1Br)NC(=O)C2` (stereo not drawn), for which the inhibition is 1.4% (inactive). `O=C(NCCc1c[nH]c2ccccc12)C1CCN(Cc2ccc(Br)cc2)CC1`: the inhibition was 77% (active). With `CC1CCN(C(=S)c2cccc([N+](=O)[O-])c2)CC1`, the inhibition was 0.5% (inactive).

Regarding `Cc1cc(=O)cc(C)[nH]1`, the inhibition was -3.9% (inactive).
